# What was measured:
# Test in all cases: DAPPL (digital affinity profiling via proximity ligation, sequencing); 10 mM Tris-HCl pH 7.5, 50 mM NaCl, 1 mM DTT, 4% glycerol, room temperature, 30 min; GST-TFs on glutathione beads, 16-mer random dsDNA library, 0.1% formaldehyde crosslink after washing; high values mean tight binding
# [1] = target: T1, FLI1 (Homo sapiens, UniProt Q01543 1-452); conditions: protein: recombinant; tags: N-terminal GST; dsDNA, one strand shown
# T1 sequence: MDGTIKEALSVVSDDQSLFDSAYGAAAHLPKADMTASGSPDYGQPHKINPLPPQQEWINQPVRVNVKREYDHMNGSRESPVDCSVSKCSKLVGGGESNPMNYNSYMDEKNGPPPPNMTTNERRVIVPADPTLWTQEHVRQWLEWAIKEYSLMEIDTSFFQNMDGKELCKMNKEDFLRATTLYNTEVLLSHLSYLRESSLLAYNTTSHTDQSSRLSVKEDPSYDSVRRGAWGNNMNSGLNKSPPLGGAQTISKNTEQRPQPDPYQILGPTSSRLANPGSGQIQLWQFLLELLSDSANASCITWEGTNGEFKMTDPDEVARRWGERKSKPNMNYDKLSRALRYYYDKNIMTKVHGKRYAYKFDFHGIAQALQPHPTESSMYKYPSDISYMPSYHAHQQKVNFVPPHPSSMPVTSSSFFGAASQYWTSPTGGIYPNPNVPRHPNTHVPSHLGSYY
# How it was run: (§1)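 GST fusions of human transcription factors were expressed in yeast and captured with glutathione beads. Once given DNA barcodes and pooled alongside a tag-only sample, they were incubated for 30 min at room temperature with 200 nmole of a random double-stranded 16-mer DNA library in Tris/NaCl/DTT/glycerol buffer, then washed, crosslinked (0.1% formaldehyde), proximity-ligated, PCR-amplified and sequenced on an Illumina NextSeq500. The binding signal of each hexamer is its read frequency for a factor divided by its frequency for the tag-only sample.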
# [2] = target: T2, ELK1 (Homo sapiens, UniProt P19419 1-428); conditions: protein: recombinant; tags: N-terminal GST; dsDNA, one strand shown
# T2 sequence: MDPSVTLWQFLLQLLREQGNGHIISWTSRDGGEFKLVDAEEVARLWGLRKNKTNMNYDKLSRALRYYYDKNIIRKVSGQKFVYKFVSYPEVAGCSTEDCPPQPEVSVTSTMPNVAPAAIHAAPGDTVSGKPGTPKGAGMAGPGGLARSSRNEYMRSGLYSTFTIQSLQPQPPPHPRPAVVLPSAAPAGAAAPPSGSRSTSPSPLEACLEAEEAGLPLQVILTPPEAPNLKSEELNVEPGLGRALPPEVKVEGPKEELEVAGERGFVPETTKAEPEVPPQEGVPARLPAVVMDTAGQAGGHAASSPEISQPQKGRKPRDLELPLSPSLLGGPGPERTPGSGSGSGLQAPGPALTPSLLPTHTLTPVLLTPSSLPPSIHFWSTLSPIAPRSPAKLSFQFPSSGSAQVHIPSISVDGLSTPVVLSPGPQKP
# How it was run: as §1
# [3] = target: T3, GABPA (Homo sapiens, UniProt Q06546 1-454); conditions: protein: recombinant; tags: N-terminal GST; dsDNA, one strand shown
# T3 sequence: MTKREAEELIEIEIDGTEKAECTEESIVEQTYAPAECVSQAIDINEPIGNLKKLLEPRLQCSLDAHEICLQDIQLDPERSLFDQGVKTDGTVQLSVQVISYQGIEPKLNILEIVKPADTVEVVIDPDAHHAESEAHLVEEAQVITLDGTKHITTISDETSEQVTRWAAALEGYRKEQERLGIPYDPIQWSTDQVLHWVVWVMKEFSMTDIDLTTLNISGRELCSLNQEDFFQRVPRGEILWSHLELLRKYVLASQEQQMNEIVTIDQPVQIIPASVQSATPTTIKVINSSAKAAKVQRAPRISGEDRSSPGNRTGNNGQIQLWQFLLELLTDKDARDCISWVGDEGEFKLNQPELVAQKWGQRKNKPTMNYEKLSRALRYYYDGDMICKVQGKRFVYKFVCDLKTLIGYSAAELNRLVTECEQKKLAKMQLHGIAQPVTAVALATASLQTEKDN
# How it was run: as §1
# [4] = target: T4, ERG (Homo sapiens, UniProt P11308 1-479); conditions: protein: recombinant; tags: N-terminal GST; dsDNA, one strand shown
# T4 sequence: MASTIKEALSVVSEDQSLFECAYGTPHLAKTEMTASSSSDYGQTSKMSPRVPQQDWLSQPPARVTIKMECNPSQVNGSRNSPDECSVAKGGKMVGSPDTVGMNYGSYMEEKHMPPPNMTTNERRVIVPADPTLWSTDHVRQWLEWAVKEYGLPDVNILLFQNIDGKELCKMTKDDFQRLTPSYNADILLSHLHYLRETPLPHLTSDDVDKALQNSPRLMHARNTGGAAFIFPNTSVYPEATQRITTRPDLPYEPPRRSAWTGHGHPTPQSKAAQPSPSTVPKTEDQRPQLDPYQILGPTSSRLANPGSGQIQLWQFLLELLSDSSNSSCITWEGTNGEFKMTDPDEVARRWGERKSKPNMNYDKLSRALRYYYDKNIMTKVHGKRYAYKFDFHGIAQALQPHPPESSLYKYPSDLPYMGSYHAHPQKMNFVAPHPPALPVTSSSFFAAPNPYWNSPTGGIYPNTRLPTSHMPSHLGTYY
# How it was run: as §1
# [5] = target: ELF1 (Homo sapiens, UniProt P32519 1-619); conditions: protein: recombinant; tags: N-terminal GST; dsDNA, one strand shown
# Chain of ELF1 (P32519 whole entry): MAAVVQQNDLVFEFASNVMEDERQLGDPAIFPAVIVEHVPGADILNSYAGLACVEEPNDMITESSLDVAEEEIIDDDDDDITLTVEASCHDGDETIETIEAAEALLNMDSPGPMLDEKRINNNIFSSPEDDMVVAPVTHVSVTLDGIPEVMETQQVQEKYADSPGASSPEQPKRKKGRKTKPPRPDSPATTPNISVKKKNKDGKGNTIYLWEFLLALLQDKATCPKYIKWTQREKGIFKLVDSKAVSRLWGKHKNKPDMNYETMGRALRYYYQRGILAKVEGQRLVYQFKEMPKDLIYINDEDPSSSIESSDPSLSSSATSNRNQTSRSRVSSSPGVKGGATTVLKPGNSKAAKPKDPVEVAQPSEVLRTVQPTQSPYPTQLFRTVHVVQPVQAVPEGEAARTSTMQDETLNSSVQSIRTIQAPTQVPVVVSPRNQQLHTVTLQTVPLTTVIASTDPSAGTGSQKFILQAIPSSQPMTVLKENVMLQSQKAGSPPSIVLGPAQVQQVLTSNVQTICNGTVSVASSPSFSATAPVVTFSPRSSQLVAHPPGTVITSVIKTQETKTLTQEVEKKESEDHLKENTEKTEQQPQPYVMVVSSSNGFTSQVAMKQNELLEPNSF
# How it was run: as §1
# [6] = target: T5, EHF (Homo sapiens, UniProt Q9NZC4 1-300); conditions: protein: recombinant; tags: N-terminal GST; dsDNA, one strand shown
# T5 sequence: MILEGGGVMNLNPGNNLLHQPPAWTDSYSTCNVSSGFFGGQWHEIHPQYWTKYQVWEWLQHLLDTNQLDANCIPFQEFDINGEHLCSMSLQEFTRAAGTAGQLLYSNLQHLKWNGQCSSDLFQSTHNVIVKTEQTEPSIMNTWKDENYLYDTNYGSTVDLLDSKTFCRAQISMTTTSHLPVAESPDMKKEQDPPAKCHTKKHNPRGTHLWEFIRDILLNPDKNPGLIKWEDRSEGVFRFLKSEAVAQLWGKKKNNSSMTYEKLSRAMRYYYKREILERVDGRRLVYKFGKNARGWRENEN
# How it was run: as §1
# [7] = target: SPI1 (Homo sapiens, UniProt P17947 1-270); conditions: protein: recombinant; tags: N-terminal GST; dsDNA, one strand shown
# How it was run: as §1
# [8] = target: SPIB (Homo sapiens, UniProt Q01892 1-262); conditions: protein: recombinant; tags: N-terminal GST; dsDNA, one strand shown
# Chain of SPIB (Q01892 whole entry): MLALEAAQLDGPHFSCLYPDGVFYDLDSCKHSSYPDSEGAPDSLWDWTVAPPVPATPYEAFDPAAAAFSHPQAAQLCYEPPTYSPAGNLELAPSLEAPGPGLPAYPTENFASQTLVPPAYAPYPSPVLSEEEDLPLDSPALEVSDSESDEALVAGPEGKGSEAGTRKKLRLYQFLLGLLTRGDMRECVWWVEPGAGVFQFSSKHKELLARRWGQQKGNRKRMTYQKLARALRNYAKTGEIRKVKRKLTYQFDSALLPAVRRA
# How it was run: as §1
# [9] = target: T6, ELK3 (Homo sapiens, UniProt P41970 1-407); conditions: protein: recombinant; tags: N-terminal GST; dsDNA, one strand shown
# T6 sequence: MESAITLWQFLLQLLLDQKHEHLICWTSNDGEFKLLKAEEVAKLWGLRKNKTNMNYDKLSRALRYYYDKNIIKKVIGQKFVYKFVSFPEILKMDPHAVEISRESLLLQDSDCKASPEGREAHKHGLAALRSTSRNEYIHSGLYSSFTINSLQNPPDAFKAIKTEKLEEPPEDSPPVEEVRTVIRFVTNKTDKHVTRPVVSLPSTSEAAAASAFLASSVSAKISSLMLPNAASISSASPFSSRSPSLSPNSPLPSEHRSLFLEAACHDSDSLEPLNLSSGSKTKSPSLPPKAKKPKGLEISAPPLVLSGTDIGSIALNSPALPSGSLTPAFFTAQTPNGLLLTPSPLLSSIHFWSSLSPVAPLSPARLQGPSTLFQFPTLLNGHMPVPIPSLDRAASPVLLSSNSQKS
# How it was run: as §1
# [10] = target: T7, FEV (Homo sapiens, UniProt Q99581 1-238); conditions: protein: recombinant; tags: N-terminal GST; dsDNA, one strand shown
# T7 sequence: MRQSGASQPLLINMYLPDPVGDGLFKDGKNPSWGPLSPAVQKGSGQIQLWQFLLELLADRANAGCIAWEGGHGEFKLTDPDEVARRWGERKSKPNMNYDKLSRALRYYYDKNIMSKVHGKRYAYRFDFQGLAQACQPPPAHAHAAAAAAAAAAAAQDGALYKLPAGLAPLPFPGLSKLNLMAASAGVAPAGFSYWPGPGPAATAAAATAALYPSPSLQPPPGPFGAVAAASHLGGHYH
# How it was run: as §1
# [11] = target: ETV5 (Homo sapiens, UniProt P41161 1-510); conditions: protein: recombinant; tags: N-terminal GST; dsDNA, one strand shown
# Chain of ETV5 (P41161 whole entry): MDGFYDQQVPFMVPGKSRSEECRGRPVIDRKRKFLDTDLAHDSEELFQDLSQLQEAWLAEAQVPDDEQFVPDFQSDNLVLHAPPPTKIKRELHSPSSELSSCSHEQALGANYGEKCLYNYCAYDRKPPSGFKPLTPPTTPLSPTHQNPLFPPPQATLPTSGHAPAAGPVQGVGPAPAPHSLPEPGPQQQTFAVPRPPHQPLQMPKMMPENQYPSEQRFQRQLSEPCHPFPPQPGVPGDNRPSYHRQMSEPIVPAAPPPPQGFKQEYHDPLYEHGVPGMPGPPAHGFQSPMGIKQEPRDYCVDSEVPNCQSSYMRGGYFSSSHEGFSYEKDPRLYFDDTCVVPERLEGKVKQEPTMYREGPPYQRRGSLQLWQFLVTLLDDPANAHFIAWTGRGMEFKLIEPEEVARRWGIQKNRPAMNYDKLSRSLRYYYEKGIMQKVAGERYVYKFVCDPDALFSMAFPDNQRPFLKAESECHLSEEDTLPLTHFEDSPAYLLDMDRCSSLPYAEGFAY
# How it was run: as §1
# [12] = target: HSF1 (Homo sapiens, UniProt Q00613 1-529); conditions: protein: recombinant; tags: N-terminal GST; chain copies: 3; dsDNA, one strand shown
# Chain of HSF1 (Q00613 whole entry): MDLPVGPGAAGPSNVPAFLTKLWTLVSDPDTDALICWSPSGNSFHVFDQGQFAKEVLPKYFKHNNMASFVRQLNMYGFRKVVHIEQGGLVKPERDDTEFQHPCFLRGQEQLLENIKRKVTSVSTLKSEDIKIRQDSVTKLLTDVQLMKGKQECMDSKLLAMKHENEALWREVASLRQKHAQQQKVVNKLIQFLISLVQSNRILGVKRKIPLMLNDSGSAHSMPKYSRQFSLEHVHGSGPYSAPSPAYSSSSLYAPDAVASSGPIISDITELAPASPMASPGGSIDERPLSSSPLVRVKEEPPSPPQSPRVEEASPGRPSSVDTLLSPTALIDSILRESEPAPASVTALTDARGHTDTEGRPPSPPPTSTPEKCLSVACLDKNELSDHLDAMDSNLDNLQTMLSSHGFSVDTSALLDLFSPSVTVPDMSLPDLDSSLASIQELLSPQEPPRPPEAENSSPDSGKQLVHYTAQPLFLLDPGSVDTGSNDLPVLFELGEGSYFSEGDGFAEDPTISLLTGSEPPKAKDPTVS
# How it was run: as §1
# [13] = target: T8, SPIC (Homo sapiens, UniProt Q8N5J4 1-248); conditions: protein: recombinant; tags: N-terminal GST; dsDNA, one strand shown
# T8 sequence: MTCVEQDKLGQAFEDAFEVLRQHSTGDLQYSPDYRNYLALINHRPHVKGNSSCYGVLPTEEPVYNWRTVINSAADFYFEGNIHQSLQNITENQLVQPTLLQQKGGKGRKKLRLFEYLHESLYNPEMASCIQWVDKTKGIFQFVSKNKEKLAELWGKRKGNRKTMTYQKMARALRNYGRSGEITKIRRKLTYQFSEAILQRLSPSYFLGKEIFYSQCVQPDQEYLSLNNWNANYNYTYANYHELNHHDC
# How it was run: as §1
# [14] = target: ELF4 (Homo sapiens, UniProt Q99607 1-663); conditions: protein: recombinant; tags: N-terminal GST; dsDNA, one strand shown
# Chain of ELF4 (Q99607 whole entry): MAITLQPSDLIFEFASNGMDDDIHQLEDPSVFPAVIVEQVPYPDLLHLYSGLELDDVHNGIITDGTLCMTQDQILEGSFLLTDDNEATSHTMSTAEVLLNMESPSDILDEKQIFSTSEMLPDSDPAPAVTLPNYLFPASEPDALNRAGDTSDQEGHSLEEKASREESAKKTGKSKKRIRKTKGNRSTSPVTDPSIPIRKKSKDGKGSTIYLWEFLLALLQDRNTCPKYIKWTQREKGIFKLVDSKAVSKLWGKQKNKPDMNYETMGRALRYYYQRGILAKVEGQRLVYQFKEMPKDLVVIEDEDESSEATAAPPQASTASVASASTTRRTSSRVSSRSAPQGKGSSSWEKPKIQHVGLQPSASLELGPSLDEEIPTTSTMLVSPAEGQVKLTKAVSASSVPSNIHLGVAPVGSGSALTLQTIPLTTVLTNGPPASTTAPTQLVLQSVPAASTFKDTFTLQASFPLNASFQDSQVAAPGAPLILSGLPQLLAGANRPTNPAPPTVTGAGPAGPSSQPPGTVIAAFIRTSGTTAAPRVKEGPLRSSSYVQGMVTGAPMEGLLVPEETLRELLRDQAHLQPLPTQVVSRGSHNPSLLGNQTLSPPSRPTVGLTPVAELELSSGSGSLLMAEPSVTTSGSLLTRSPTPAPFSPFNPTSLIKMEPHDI
# How it was run: as §1
# [15] = target: T9, ELK4 (Homo sapiens, UniProt P28324-2 1-405); conditions: protein: recombinant; tags: N-terminal GST; dsDNA, one strand shown
# T9 sequence: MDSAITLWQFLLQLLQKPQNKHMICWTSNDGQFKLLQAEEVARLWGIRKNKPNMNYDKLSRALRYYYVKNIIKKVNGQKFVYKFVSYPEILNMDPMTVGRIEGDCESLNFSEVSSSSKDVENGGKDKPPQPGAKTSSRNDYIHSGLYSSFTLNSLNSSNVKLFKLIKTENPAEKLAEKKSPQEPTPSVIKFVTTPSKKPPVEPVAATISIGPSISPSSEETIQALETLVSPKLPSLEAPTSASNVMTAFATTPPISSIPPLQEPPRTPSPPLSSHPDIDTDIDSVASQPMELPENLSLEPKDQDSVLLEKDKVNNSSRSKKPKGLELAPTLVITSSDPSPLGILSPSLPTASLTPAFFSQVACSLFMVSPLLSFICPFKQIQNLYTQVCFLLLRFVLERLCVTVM
# How it was run: as §1
# [16] = target: T10, ETV2 (Homo sapiens, UniProt O00321 1-342); conditions: protein: recombinant; tags: N-terminal GST; dsDNA, one strand shown
# T10 sequence: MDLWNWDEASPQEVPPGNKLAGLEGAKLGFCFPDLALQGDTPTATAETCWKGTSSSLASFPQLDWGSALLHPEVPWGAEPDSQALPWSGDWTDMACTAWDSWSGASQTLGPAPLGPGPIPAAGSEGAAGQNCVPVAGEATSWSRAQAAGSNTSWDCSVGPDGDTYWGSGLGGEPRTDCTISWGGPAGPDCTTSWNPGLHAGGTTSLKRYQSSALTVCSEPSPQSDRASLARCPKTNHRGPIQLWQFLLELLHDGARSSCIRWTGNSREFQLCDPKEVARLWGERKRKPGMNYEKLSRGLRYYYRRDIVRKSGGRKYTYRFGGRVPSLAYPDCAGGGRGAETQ
# How it was run: as §1
# [17] = target: T11, ELF3 (Homo sapiens, UniProt P78545 1-371); conditions: protein: recombinant; tags: N-terminal GST; dsDNA, one strand shown
# T11 sequence: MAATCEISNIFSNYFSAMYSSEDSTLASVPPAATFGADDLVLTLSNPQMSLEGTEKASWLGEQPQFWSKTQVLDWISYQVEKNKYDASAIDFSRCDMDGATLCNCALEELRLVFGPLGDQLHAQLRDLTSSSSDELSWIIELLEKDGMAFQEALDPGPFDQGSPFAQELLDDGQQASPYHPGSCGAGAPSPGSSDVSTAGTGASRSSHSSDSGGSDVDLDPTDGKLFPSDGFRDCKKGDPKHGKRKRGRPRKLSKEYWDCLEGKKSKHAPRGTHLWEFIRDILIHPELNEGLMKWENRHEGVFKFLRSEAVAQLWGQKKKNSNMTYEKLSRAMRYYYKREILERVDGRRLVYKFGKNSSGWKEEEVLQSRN
# How it was run: as §1
# [18] = target: CRX (Homo sapiens, UniProt O43186 1-299); conditions: protein: recombinant; tags: N-terminal GST; dsDNA, one strand shown
# Chain of CRX (O43186 whole entry): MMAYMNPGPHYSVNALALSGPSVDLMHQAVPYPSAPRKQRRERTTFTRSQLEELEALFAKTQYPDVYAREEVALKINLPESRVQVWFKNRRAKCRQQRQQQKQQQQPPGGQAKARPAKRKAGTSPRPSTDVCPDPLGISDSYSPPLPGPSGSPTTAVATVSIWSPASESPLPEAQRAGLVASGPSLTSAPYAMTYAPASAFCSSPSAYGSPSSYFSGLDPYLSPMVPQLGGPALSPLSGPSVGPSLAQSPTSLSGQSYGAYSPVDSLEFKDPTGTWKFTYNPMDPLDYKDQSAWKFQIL
# How it was run: as §1
# [19] = target: ETV1 (Homo sapiens, UniProt P50549 1-477); conditions: protein: recombinant; tags: N-terminal GST; dsDNA, one strand shown
# Chain of ETV1 (P50549 whole entry): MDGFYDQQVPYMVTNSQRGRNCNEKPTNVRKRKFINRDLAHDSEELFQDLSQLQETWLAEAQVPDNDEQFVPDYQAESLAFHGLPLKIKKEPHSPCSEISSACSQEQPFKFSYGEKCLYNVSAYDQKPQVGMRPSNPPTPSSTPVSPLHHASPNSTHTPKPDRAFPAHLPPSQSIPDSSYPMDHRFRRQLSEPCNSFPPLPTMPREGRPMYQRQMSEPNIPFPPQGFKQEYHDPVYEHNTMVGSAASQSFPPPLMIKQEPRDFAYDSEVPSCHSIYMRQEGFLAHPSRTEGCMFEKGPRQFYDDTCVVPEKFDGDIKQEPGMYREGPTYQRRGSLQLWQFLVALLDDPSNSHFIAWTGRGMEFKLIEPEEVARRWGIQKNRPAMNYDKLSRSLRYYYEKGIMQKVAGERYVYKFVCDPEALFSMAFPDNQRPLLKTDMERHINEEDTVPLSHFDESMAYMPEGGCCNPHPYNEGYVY
# How it was run: as §1
sequence,measurement,setting,value
CTCCCG,binding signal,[1],"1.61 fold enrichment (6-mer frequency, TF over GST control)"
same,binding signal,[2],"1.56 fold enrichment (6-mer frequency, TF over GST control)"
same,binding signal,[3],"1.62 fold enrichment (6-mer frequency, TF over GST control)"
same,binding signal,[4],"1.54 fold enrichment (6-mer frequency, TF over GST control)"
same,binding signal,[5],"1.57 fold enrichment (6-mer frequency, TF over GST control)"
same,binding signal,[6],"1.75 fold enrichment (6-mer frequency, TF over GST control)"
same,binding signal,[7],"1.45 fold enrichment (6-mer frequency, TF over GST control)"
same,binding signal,[8],"1.62 fold enrichment (6-mer frequency, TF over GST control)"
same,binding signal,[9],"1.58 fold enrichment (6-mer frequency, TF over GST control)"
same,binding signal,[10],"1.61 fold enrichment (6-mer frequency, TF over GST control)"
same,binding signal,[11],"1.59 fold enrichment (6-mer frequency, TF over GST control)"
same,binding signal,[12],"1.5 fold enrichment (6-mer frequency, TF over GST control)"
same,binding signal,[13],"1.77 fold enrichment (6-mer frequency, TF over GST control)"
same,binding signal,[14],"1.68 fold enrichment (6-mer frequency, TF over GST control)"
same,binding signal,[15],"1.46 fold enrichment (6-mer frequency, TF over GST control)"
same,binding signal,[16],"1.25 fold enrichment (6-mer frequency, TF over GST control)"
same,binding signal,[17],"1.69 fold enrichment (6-mer frequency, TF over GST control)"
same,binding signal,[18],"1.27 fold enrichment (6-mer frequency, TF over GST control)"
same,binding signal,[19],"1.5 fold enrichment (6-mer frequency, TF over GST control)"
